This is an account of results in PubChem BioAssay AID463173 (ICCB-Longwood Screening Facility, Harvard Medical School, 2010).

Screen size: about 52,000 compounds; about 1,700 (3.3%) were called active. No stated cut-off is given here; in the data, active means survival mostly below about 52% (no sharp cut-off); inactive means mostly above about 56%. The full list was thinned out, with actives kept by preference.

The subject of the experiment is Wild type. Nature of the experiment: growth inhibition of S. aureus wild type versus tarO mutant, primary screen, teichoic acid synthesis inhibitors, RN4220, OD600 (AID 463173). The note with it: S. aureus RN4220 wild type/DeltatarO growth, OD600, 18 h, active compounds read low, screened at 18.75 µg/mL (by protocol).
Consider `Cc1ccc(-c2cc(C(F)(F)F)n3nc(C(=O)Nc4sc5c(c4C#N)CCC(C)C5)cc3n2)cc1` (stereo not given), for which the survival was 70% (inactive).

Turning to `Cc1ccc(-n2c(=O)[nH]c3cc(C(=O)NCCc4ccccc4)ccc3c2=O)cc1`, the survival was 85% (inactive).

With `Cc1ccc(C(=O)/C=C/c2cn(CC(O)CN3CCCCCC3)c3ccccc23)cc1` (stereo not given), the survival was 28% (active).

With `O=c1c2sc3ccccc3c2n(Cc2ccccc2F)c(=O)n1CCc1ccccc1`, the survival is 86% (inactive).

As to `Cc1ccc(NC(=O)Nc2cn(C)c(=O)c3ccccc23)c(Cl)c1`, the survival was 69% (inactive).

Regarding `Cc1cnc(=O)[nH]c1SCC(=O)Nc1nc2ccccc2s1`, the survival was 89% (inactive).

On to `COc1ccccc1C(=O)N1c2ccccc2C(C)(c2ccc(Cl)cc2)CC1(C)C` (stereo not given), for which the survival was 2% (active).

For the compound `CC(C)CCNC(=O)c1cccc(-n2cnc3cccnc32)c1`, the survival is 136% (inactive).

For the compound `Cc1cccc(C)c1-n1ncc(C(=O)NCCN2CCN(C)CC2)c1C1CCN(C(=O)OC(C)(C)C)CC1`, the survival is 0% (active).

`CN(C)c1ccc(CNC(=O)CCCN2C(=O)CCn3nc(-c4cn(C)c5ccccc45)cc32)cc1`: the survival was -1% (active).

Turning to `COc1ccc(NC(=O)c2ccc3c(c2)c(C)c(C)n3Cc2ccc(F)cc2)c(OC)c1`, the survival is 59% (inactive).

For `COc1ccc(-n2c(SC)nc3sc4c(c3c2=O)CCN(C(C)=O)C4)cc1`, the survival is 126% (inactive).

On to `Oc1cccc2c1NCCC2`, for which the survival is 113% (inactive).

`CCN(Cc1ccccc1)c1ncnc2c1cnn2-c1ccc(F)cc1`: the survival is 55% (inactive).

For the compound `CN(CCO)Cc1ccc2c(c1)OCO2`, the survival is 121% (inactive).

For the compound `CCC(Oc1ccccc1)C(=O)Nc1cc(-c2cccc(C)c2)nn1-c1ccccc1` (stereo not given), the survival was 89% (inactive).

Turning to `CC(C)(C)n1nnnc1C(c1ccc2ncccc2c1)N1CCc2ccccc21` (stereo not given), the survival is 111% (inactive).

Turning to `Cc1ccc(-c2cnc(NC(=O)CCC(=O)N3CCCCC3)n2C)cc1`, the survival is 110% (inactive).

For the compound `COC(=O)c1ccc(NC(=O)C(=O)NCC(c2cccnc2)N2CCc3ccccc32)cc1` (stereo not given), the survival is 47% (inactive).

Turning to `Cc1ccccc1Nc1sc(C(=O)c2ccccc2)c(N)c1C(=O)NCc1ccc(Cl)cc1`, the survival is 73% (inactive).

Consider `O=C(CC1N=C2c3ccccc3N=C(SCC(=O)Nc3cccc(Cl)c3)N2C1=O)NCc1cccs1` (stereo not given), for which the survival is 82% (inactive).

Take `CCOc1cccc(C(=O)N(Cc2ccc(C)o2)C2CCS(=O)(=O)C2)c1` (stereo not given): the survival is 90% (inactive).

Consider `Cc1cc(C(=O)NCc2ccccc2)c2c(C)nn(-c3cccc(F)c3)c2n1`, for which the survival was 14% (active).

As for `COCCCNC(=O)c1ccc2c(c1)nc(C)n2-c1cccc(C)c1`, the survival was 69% (inactive).

For `CCCn1c(=O)sc2cc(NC(=O)c3ccccc3Cl)ccc21`, the survival was 71% (inactive).

`Cc1ccc(C)c(NC(=O)Cn2ncc3c([nH]c4ccccc43)c2=O)c1`: the survival is 45% (inactive).

As to `O=C(Nc1cccc(Cl)c1)C(Cc1ccccc1)n1cccc1` (stereo not given), the survival is 8% (active).

Consider `Cc1ccc(-n2nc(C(=O)N3CCN(c4cc(C)ccc4C)CC3)c3c4ccccc4n(C)c3c2=O)cc1`, for which the survival was 79% (inactive).

In the case of `CCOC(=O)c1c(NC(=O)CCCOc2ccc(C(C)(C)C)cc2)sc2c1CCC2`, the survival was 7% (active).

Regarding `O=C(C1c2ccccc2Oc2ccccc21)N1CCCCC1`, the survival was 103% (inactive).

As for `Cc1oc(-c2ccc(Cl)cc2)nc1Cn1c(=O)cc(C)c2c(C)nn(-c3ccccc3)c21`, the survival is 83% (inactive).

On to `CCc1ccccc1NC(=O)C(CC)Oc1ccccc1-c1nnc(-c2ccccc2)o1` (stereo not given), for which the survival is 0% (active).

On to `CCCCOc1ccc(Cn2c(=O)sc3ccccc32)cc1`, for which the survival was -4% (active).

As to `Cc1ccc(Cn2c(CCNC(=O)c3cccc(C)c3)nc3ccccc32)cc1`, the survival was 68% (inactive).

Consider `Cc1cccc(-c2nc(Cn3c(=O)cc(-c4ccccc4)c4c(C)nn(C)c43)c(C)o2)c1`, for which the survival is -6% (active).

Consider `COC(=O)c1ccc(NS(=O)(=O)c2ccc3[nH]c4c(c3c2)CCCC4)cc1`, for which the survival is 1% (active).

`CCOc1ccc(-c2cc(NC(=O)Nc3ccc(Cl)cc3)c(C(=O)OC)s2)cc1`: the survival is 88% (inactive).

On to `CCCn1cnc2cc(NCc3ccccc3OCC)ccc21`, for which the survival is 61% (inactive).

Consider `Cc1ccc(Nc2nc3nonc3n3cnnc23)cc1Cl`, for which the survival was 88% (inactive).

On to `Cc1ccc2nc(COc3ccccc3NC(=O)C(C)(C)C)cc(=O)n2c1`, for which the survival was 66% (inactive).

For the compound `COc1cc(Cl)c(C)cc1NC(c1ccccc1)c1nnc(-c2ccccc2Cl)o1` (stereo not given), the survival was 75% (inactive).

As to `O=C(CCn1nc(-c2ccccc2)c2ccccc2c1=O)Nc1ccccc1`, the survival was 86% (inactive).

Consider `CCCCc1nc2ccccc2c(C(=O)O)c1C`, for which the survival is 106% (inactive).

As to `O=S(=O)(c1ccccc1)c1nc(-c2ccc(F)cc2)oc1N1CCOCC1`, the survival was 73% (inactive).

As to `COc1ccccc1N1CCN(c2nc(-c3ccc(C)cc3)nc3ccccc23)CC1`, the survival is 72% (inactive).

As for `O=C(Cn1ncc2c([nH]c3ccccc32)c1=O)NCc1cccc(Cl)c1`, the survival was -3% (active).

For the compound `CCOc1ccc(CCNC(=O)c2cc3c(s2)-c2ccccc2OC3)cc1OCC`, the survival was 90% (inactive).

For `C=CCc1cccc2cc(-c3nc4ccc(C)cc4[nH]3)c(=O)oc12`, the survival is -3% (active).

Consider `CCC(C)n1c(=O)c2sccc2n2c(CCCC(=O)Nc3ccc(F)cc3)nnc12` (stereo not given), for which the survival was 97% (inactive).

Turning to `COc1ccc(NC(=O)C2CCN(S(=O)(=O)c3c(C)noc3/C=C/c3ccco3)CC2)cc1`, the survival is 128% (inactive).

As for `Cc1noc(C)c1S(=O)(=O)NCCc1csc2nc(-c3ccc(Cl)cc3)nn12`, the survival was 72% (inactive).

`Cc1ccc(CNC(=O)Cc2c(C)c3cc4c(C)coc4cc3oc2=O)cc1`: the survival was 92% (inactive).

Consider `N#Cc1c(/N=C/N2CCCCC2)sc2c1CCCC2`, for which the survival was 89% (inactive).

In the case of `CCOC(=O)c1cc(-c2ccccc2)n(CC(=O)NC2CCC(C)CC2)c1C` (stereo not given), the survival is 81% (inactive).

Regarding `COC(=O)CSc1nc(N)c(C#N)c(-c2ccccc2)c1C#N`, the survival was 112% (inactive).

On to `CCOc1ccc(C(=O)NCc2ccc3c(c2)CCN3C(=O)c2ccc(Cl)cc2)cc1`, for which the survival was 81% (inactive).

Regarding `Cc1cc(C)cc(NC(=O)CSc2oc(-c3cccs3)nc2S(=O)(=O)c2ccc(Br)cc2)c1`, the survival was 75% (inactive).

On to `CCC(c1nnnn1C1CCCC1)N1CCN(Cc2ccccc2)CC1` (stereo not given), for which the survival is 104% (inactive).

Regarding `O=C(COc1ccc(F)cc1)Nc1cccc(OCc2cc(=O)n3ccccc3n2)c1`, the survival is 73% (inactive).

Regarding `COc1cc(NC(=O)CSc2ncc3c(n2)-c2ccc(Cl)cc2N(Cc2ccccc2)S3(=O)=O)cc(OC)c1`, the survival was 65% (inactive).

As to `Cc1cccc(S(=O)(=O)c2cn(Cc3ccccc3)c3cc(N4CCCCC4C)c(F)cc3c2=O)c1` (stereo not given), the survival was 71% (inactive).

Regarding `CCc1ccc(NC(=O)CC2C(=O)OCCN2CC)cc1` (stereo not given), the survival was -15% (active).

Consider `CCCc1ccc(OCC(=O)Nc2sc3c(c2C(=O)OC)CCCCC3)cc1`, for which the survival is 43% (inactive).

For the compound `CC(CCc1ccccc1)NC(=O)CSc1n[nH]c(-c2ccccc2)n1` (stereo not given), the survival was 71% (inactive).

On to `CCn1c(SCc2ccccc2)nnc1C1CCCCC1`, for which the survival is 106% (inactive).

For `Cc1cc(C)c(S(=O)(=O)Nc2ccc3oc4c(c3c2)CCCC4)cc1C`, the survival was 72% (inactive).

Consider `CCOC(=O)c1c(C)oc2nc(C)nc(N3CCN(c4ccccc4)CC3)c12`, for which the survival was 68% (inactive).

On to `Cc1ccc(Cl)cc1N1CCN(C(=O)C2CCN(S(=O)(=O)c3ccc4c(c3)oc(=O)n4C)CC2)CC1`, for which the survival was 66% (inactive).

Take `Cc1ccn2c(Nc3ccc(C(C)C)cc3)c(-c3cccs3)nc2c1`: the survival is 53% (inactive).

As to `COc1ccc(OC)c(S(=O)(=O)NCCc2csc(-c3cccc(F)c3)n2)c1`, the survival was 135% (inactive).

In the case of `CC(C)CSc1nnc(-c2ccccc2)c(-c2ccccc2)n1`, the survival was -4% (active).

`CCOc1ccc(CCNC(=O)C2CCN(c3ncnc4c3nc3n4CCCCC3)CC2)cc1`: the survival is 119% (inactive).

On to `Cc1ccccc1-c1nc(CS(=O)CC(=O)N2CCN(c3cc(Cl)ccc3C)CC2)c(C)o1` (stereo not given), for which the survival is 10% (active).

Regarding `Cc1ccccc1C(=O)Nc1ccc(OCc2cc(=O)n3cccc(C)c3n2)cc1`, the survival was 72% (inactive).

Consider `Fc1ccc(-n2nc(-c3ccccc3)c3cnc4ccccc4c32)cc1Cl`, for which the survival was 138% (inactive).
